14 molecules from PubChem BioAssay (EPA / NIEHS) can be followed below.

SMILES strings stand for the structures. Results filed as inconclusive are left out. The source made the active and inactive calls. The calls were made as follows: active = hit-call score of the fitted dose curve at least 0.9, where 1 is the maximum; inconclusive = response in the unintended direction; inactive = score below 0.9.

Sequence of human Opioid Receptor Mu (Opiate Mu), OPRM1 (gene 4988) (P35372 whole entry, looked up): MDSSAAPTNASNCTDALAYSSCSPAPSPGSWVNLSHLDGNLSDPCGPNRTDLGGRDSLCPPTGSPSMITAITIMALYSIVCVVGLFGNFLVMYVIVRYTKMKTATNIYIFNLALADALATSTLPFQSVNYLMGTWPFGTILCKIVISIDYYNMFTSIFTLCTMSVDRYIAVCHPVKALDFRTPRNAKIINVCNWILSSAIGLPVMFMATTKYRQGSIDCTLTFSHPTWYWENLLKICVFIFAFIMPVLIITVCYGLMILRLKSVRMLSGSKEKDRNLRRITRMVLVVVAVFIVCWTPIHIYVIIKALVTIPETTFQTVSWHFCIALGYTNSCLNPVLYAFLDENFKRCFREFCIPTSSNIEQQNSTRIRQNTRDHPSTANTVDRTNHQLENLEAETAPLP

The assay concerns the target human Opioid Receptor Mu (Opiate Mu), OPRM1 (gene 4988) (UniProt P35372). Description: NVS_GPCR_hOpiate_mu: NovaScreen (NVS) G Protein-Coupled Receptor Assay for human Opioid Receptor Mu (Opiate Mu) (AID 2283290).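 Also: hits lower bound tracer signal versus DMSO meaning displacement of the ligand.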 How it is done:
NVS_GPCR_hOpiate_mu is a biochemical, single-readout assay that uses extracted gene-proteins from CHO in a cell-free assay. Measurements were taken 2.5 hours after chemical dosing in a 96-well plate.NVS_GPCR_hOpiate_mu is one of one assay component(s) measured or calculated from the NVS_GPCR_hOpiate_mu assay. It is designed to make measurements of radioligand binding, a form of binding reporter, as detected with scintillation counting signals by Filter-based radiodetection technology.Data from the assay component NVS_GPCR_hOpiate_mu was analyzed into 1 assay endpoint. This assay endpoint, NVS_GPCR_hOpiate_mu, was analyzed in the positive analysis fitting direction relative to DMSO as the negative control and baseline of activity. Using a type of binding reporter, loss-of-signal activity can be used to understand changes in the binding as they relate to the gene OPRM1. Furthermore, this assay endpoint can be referred to as a primary readout, because the performed assay has only produced 1 assay endpoint. To generalize the intended target to other relatable targets, this assay endpoint is annotated to the gpcr intended target family, where the subfamily is rhodopsin-like receptor.
Binding assays used specific radioligands (tritiated, iodinated) with non-radioactive competitive displacement ligands in agonist or antagonist protocols (as indicated) and various reference compounds and inhibitors to titrate specific binding to receptors and transporters. Most enzyme assays (CYPs, kinases, phosphatases, proteases, HDACs) used recombinant protein and specific substrates (fluorescence mostly, some colorimetric and radioactive) and inhibitors, followed by a biochemical separation of substrate and product. All assays for the biochemical HTS were initially run in duplicate at a single concentration (10 uM for CYP450 assays and 25 uM for all others). […] Each assay was run with positive and negative controls, and concurrent controls on every plate. The follow-up (secondary) screen tested active chemical-pairs in concentration series, as well as a few additional assays not tested in the primary screen, some selected negative inactives, and several cases re-run in the concentration series for confirmatory purposes.
For the molecule `NC(=O)N(O)[C@@H]1C=C[C@H](Oc2cccc(Oc3ccc(F)cc3)c2)C1`, the call was inactive.

For the molecule `CC#C[C@]1(O)CC[C@H]2[C@@H]3CCC4=CC(=O)CCC4=C3[C@@H](c3ccc(N(C)C)cc3)C[C@@]21C`, the AC50 is 0.908 µM (active).

Consider `CCC(=C(c1ccc(O)cc1)c1ccc(OCCN(C)C)cc1)c1ccccc1`, for which the AC50 was 3.93 µM (active).

Take `CC(C)CCCCCCOC(=O)CCCCC(=O)OCCCCCCC(C)C`: the molecule was classed as inactive.

Consider `NC(=O)N1C(=O)C(C(=O)c2cc(Cl)cs2)c2cc(F)c(Cl)cc21` (centres undefined), for which the molecule was called inactive.

Consider `CCCCCCCCCCCCCC[N+](C)(C)C`, for which the AC50 is 8.19 µM (active).

On to `Cc1oc(-c2ccccc2)nc1CCOc1ccc(C[C@H](Nc2ccccc2C(=O)c2ccccc2)C(=O)O)cc1`, for which the molecule was called inactive.

As to `CCN(CC)CCNc1ccc(CNC=O)c2sc3ccc(OC)cc3c(=O)c12`, the concentration at half-maximal activity (AC50) was 9.79 µM (active).

`CC[C@H](c1ccc(O)cc1)[C@@H](CC)c1ccc(O)cc1`: the AC50 is 1.1 µM (active).

Regarding `CC(C)(C)c1ccc(O)c(C(C)(C)C)c1`, the result was inactive.

For the molecule `CCCCCCCCCCCCc1ccccc1S(=O)(=O)O`, the AC50 is 15.1 µM (active).

As for `CC(=O)NC1(c2cccc(F)c2)CCN(CC[C@@]2(c3ccc(Cl)c(Cl)c3)CN(c3ccccc3)C(=O)CO2)CC1`, the AC50 is 10.3 µM (active).

As to `CCCOc1sc(C(=O)N2CCC(c3cc(CN)ccc3F)CC2)c(C)c1Br`, the AC50 was 3.97 µM (active).

In the case of `O=C(O)Cc1cc(I)c(Oc2cc(I)c(O)c(I)c2)c(I)c1`, the AC50 was 14.3 µM (active).

By AC50 is commonly meant the concentration giving half of the maximal activity seen.
